Data as given in PubChem BioAssay (NCATS).
Results filed as inconclusive are left out. A call without a number means that no potency is given here. Activity calls are given as the source filed them. Calls follow the shape of the dose curve; as a rule, active = well fitted curve in the direction sought with a large enough effect; inconclusive = small, poorly fitted or top-dose-only effect, or another doubt; inactive = no such curve, though single readings can be large; an effect the other way counts as inactive or inconclusive.

How the values were obtained:
[1] = qHTS of pediatric cancer cell lines to identify multiple opportunities for drug repurposing: Primary screen for LAN-5 cells (AID 1347100); also: potency is read from the fitted curve at half-maximal effect
Outline: (§1)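 Cells (500-1,000/well) in growth media were settled 5 h at 37 degrees C, then given compounds for 48 h. Viability was read as CellTiter-Glo luminescence. Primary runs used MIPE at 11 points (0.78 nM-46 µM) and NPC at 8 points (0.59 nM-46 µM); follow-ups used 11 points.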

[2] = qHTS of pediatric cancer cell lines to identify multiple opportunities for drug repurposing: Primary screen for BT-12 cells (AID 1347101); also: nearly all actives have a fitted effect of over 25% in size; also: potency is read from the fitted curve at half-maximal effect
Outline: (§2)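 Cells (500-1,000/well) rested 5 h, then received compounds for 48 h; metabolically active cells were measured by CellTiter-Glo luminescence. Final concentrations spanned up to 46 µM (MIPE, 11-point) or 0.59 nM-46 µM (NPC, 8-point) in primary screens, 11-point in follow-ups.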

[3] = qHTS of pediatric cancer cell lines to identify multiple opportunities for drug repurposing: Primary screen for Rh18 cells (AID 1347102); also: nearly all actives have a fitted effect of over 65% in size; also: potency is read from the fitted curve at half-maximal effect
Outline: as §1

[4] = qHTS of pediatric cancer cell lines to identify multiple opportunities for drug repurposing: Primary screen for OHS-50 cells (AID 1347103); also: nearly all actives have a fitted effect of over 40% in size; also: potency is read from the fitted curve at half-maximal effect
Outline: as §2

[5] = qHTS of pediatric cancer cell lines to identify multiple opportunities for drug repurposing: Primary screen for MG 63 (6-TG R) cells (AID 1347105); also: nearly all actives have a fitted effect of over 50% in size; also: potency is read from the fitted curve at half-maximal effect
Outline: (§3)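 Following a 5-hour attachment period, cells at 500-1,000/well received compounds and were cultured for 48 hours. CellTiter-Glo was added and luminescence read to estimate viable, metabolically active cells.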

[6] = qHTS of pediatric cancer cell lines to identify multiple opportunities for drug repurposing: Primary screen for control Hh wild type fibroblast cells (AID 1347106); also: nearly all actives have a fitted effect of over 55% in size; also: potency is read from the fitted curve at half-maximal effect
Outline: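 Viability after 48 h compound treatment at 37C, 500-1,000 cells/well, read as ATP luminescence with CellTiter-Glo. Primary screens used 11-point (MIPE, 0.78 nM-46 µM) or 8-point (NPC, 0.59 nM-46 µM) final concentrations; follow-up screens used 11-point dilutions.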

[7] = qHTS of pediatric cancer cell lines to identify multiple opportunities for drug repurposing: Primary screen for Rh30 cells (AID 1347107); also: series mostly up to about 46 µM; nearly all actives have a fitted effect of over 75% in size
Outline: as §1

[8] = qHTS of pediatric cancer cell lines to identify multiple opportunities for drug repurposing: Primary screen for Rh41 cells (AID 1347108); also: nearly all actives have a fitted effect of over 70% in size; also: potency is read from the fitted curve at half-maximal effect
Outline: as §3

[9] = qHTS of pediatric cancer cell lines to identify multiple opportunities for drug repurposing: Primary screen for RD cells (AID 1347104); also: nearly all actives have a fitted effect of over 55% in size; also: potency is read from the fitted curve at half-maximal effect
Outline: as §3

Row | SMILES | Potency [1] | Potency [2] | Potency [3] | Potency [4] | Potency [5] | Potency [6] | Potency [7] | Potency [8] | Potency [9]
1 | O=c1[nH]c(=O)n([C@H]2C[C@@H](O)[C@@H](CO)O2)cc1C(F)(F)F | 3.32 µM (active) | 10.9 µM (active) | inactive | 17.2 µM (active) | inactive | inactive | inactive | inactive | 
2 | COc1cc2ncn(-c3cc(OCc4ccccc4S(C)(=O)=O)c(C#N)s3)c2cc1OC | inactive | inactive | inactive |  | inactive |  |  | inactive | 
3 | O=C(c1ccc(F)c(F)c1Nc1ccc(I)cc1F)N1CC(O)([C@H]2CCCCN2)C1 | 0.935 µM (active) | 1.09 µM (active) | 16.6 µM (active) | 1.09 µM (active) | 29.6 µM (active) | 16.6 µM (active) |  | 18.7 µM (active) | 0.526 µM (active)
4 | CC[C@H](NC(=O)[C@H](C)NC)C(=O)N1C[C@@H](O)C[C@H]1Cc1c(-c2[nH]c3cc(F)ccc3c2C[C@H]2C[C@H](O)CN2C(=O)[C@H](CC)NC(=O)[C@H](C)NC)[nH]c2cc(F)ccc12 | 0.372 µM (active) | 0.273 µM (active) | inactive | 0.432 µM (active) |  |  | inactive | inactive | 
5 | CC[C@]1(O)C[C@H]2CN(CCC3=c4ccccc4=N[C]3[C@@](C(=O)OC)(c3cc4c(cc3OC)N(C)[C@H]3[C@@](O)(C(N)=O)[C@H](O)[C@]5(CC)C=CCN6CC[C@]43[C@@H]65)C2)C1 | 0.0166 µM (active) | 0.122 µM (active) |  | 0.0685 µM (active) |  |  | inactive |  | 0.0332 µM (active)
6 | Cc1ccc(S(=O)(=O)Nc2nc3ccccc3nc2Nc2ccc3nsnc3c2)cc1 | 0.0323 µM (active) | 0.0668 µM (active) |  | 0.0421 µM (active) |  | inactive |  |  | 0.0512 µM (active)
7 | COc1cc2nccc(Oc3ccc(NC(=O)Nc4ccc(F)cc4F)c(F)c3)c2cc1OC | 0.833 µM (active) | inactive |  | 1.53 µM (active) | 9.35 µM (active) | inactive |  |  | 
8 | C[C@H]1COC2=C1C(=O)C(=O)c1c2ccc2c1CCCC2(C)C | inactive |  | inactive | inactive | inactive | inactive | inactive |  | inactive
9 | COc1cc2c(cc1OC)[C@@H]1Cc3ccc(OC)c(OC)c3CN1CC2 | 10.5 µM (active) |  | inactive | inactive | inactive | inactive | inactive |  | inactive
10 | C#C[C@]1(O)CC[C@H]2[C@H]3CCc4cc(OC)ccc4[C@H]3CC[C@@]21C | inactive | inactive | inactive |  |  | inactive | inactive | inactive | 
11 | COc1ccc2ccc(=O)oc2c1CC=C(C)C | 29.6 µM (active) | 24.3 µM (active) |  | 24.3 µM (active) |  | inactive | inactive |  | 
12 | O=C(O)c1nc(=O)[nH]c(=O)[nH]1 | inactive | inactive | inactive | inactive | inactive | inactive | inactive | inactive | 
13 | C[C@@]1(c2cc(-c3cncnc3)c(F)cc2F)CCSC(N)=N1 | 3.72 µM (active) | 3.85 µM (active) | inactive | 2.73 µM (active) |  | inactive | inactive | inactive | 2.09 µM (active)
14 | N#CC(c1ccnc(NCCc2cccnc2)n1)c1nc2ccccc2s1 (stereo not drawn) | 16.6 µM (active) | 21.7 µM (active) |  | 19.3 µM (active) |  | inactive |  | 23.5 µM (active) | 23.5 µM (active)
15 | Cc1cnc(-c2cc(N3CCN(C(=O)CCS(C)(=O)=O)CC3)ncc2Cl)c(C)c1 | inactive | inactive | inactive |  | inactive | inactive | inactive |  | 
16 | CC(C)C[C@@H](N)[C@H](O)C(=O)N[C@H](C(=O)N[C@H](C(=O)N[C@@H](CC(=O)O)C(=O)O)C(C)C)C(C)C | inactive | inactive | inactive | inactive |  | inactive |  |  | inactive
17 | CN1C(=O)C[C@H](C(=O)N[C@@H](Cc2cnc[nH]2)C(=O)N2CCC[C@@H]2C(N)=O)NC1=O | 20.9 µM (active) |  | inactive | inactive | inactive | inactive | inactive |  | 
18 | CN1CCN(c2cccc(Nc3nc4c(-c5ccc(S(C)(=O)=O)cc5)cccn4n3)c2)CC1 | 13.2 µM (active) |  | 18.7 µM (active) | 7.69 µM (active) |  | inactive |  | 18.7 µM (active) | 
19 | CC1C(=O)OC2C(O)C34C5CC(C(C)(C)C)C36C(OC(=O)C6O)OC4(C(=O)O5)C12O (stereo not drawn) | 20.9 µM (active) |  | inactive | inactive | inactive | inactive | inactive | inactive | 
20 | CC1(C)CC(=O)c2c(C(F)(F)F)nn(-c3ccc(C(N)=O)c(NC4CCC(O)CC4)c3)c2C1 (stereo not drawn) | 0.148 µM (active) |  | 0.264 µM (active) | 0.306 µM (active) |  |  |  | 0.296 µM (active) | 0.0743 µM (active)

Row | SMILES | Potency [1] | Potency [2] | Potency [3] | Potency [4] | Potency [5] | Potency [6] | Potency [7] | Potency [8] | Potency [9]
21 | O=C(Nc1cccc(Cl)c1)Nc1ncc(CCNc2ncnc3ccsc23)s1 | 0.132 µM (active) |  |  | 7.69 µM (active) |  | inactive |  |  | 
22 | NC(=O)c1nnn(Cc2cc(Cl)c(C(=O)c3ccc(Cl)cc3)c(Cl)c2)c1N | 20.9 µM (active) |  |  | 21.7 µM (active) | inactive | inactive |  |  | 
23 | CCn1c(-c2nonc2N)nc2cncc(CNC3CCNCC3)c21 | 20.9 µM (active) |  |  | inactive |  | inactive |  |  | 
24 | CCC(=O)N1CCN(c2ccc(-n3c(=O)ccc4cnc5ccc(-c6cnc7ccccc7c6)cc5c43)cc2C(F)(F)F)CC1 | inactive |  |  | 0.0432 µM (active) |  |  | inactive |  | 
25 | CN(C)CCCNC(=O)c1ccc(-c2cc(O)c3ncccc3c2)cc1 | inactive |  | inactive |  | inactive |  |  |  | 
26 | O=C(c1ccc(C=Cc2n[nH]c3ccccc23)cc1)N1CCNCC1 | 0.833 µM (active) |  | inactive | 2.17 µM (active) |  | inactive |  |  | 
27 | COC1CCC(C(=O)c2ccc3nc4c(cc3c2)CCCO4)CC1 (stereo not drawn) |  | 1.93 µM (active) | inactive | 12.2 µM (active) |  | inactive |  |  | 26.4 µM (active)
28 | Cc1csc(-c2nnc(Nc3ccc(Oc4ncccc4-c4ccnc(N)n4)cc3)c3ccccc23)c1 | 0.001 µM (active) |  | inactive |  | inactive | inactive | inactive |  | 
29 | CC1=C[C@@H]2[C@@H]([C@@H](O)C[C@@]3(C)[C@H]2C[C@@H](C)[C@]3(O)C(=O)CO)[C@@]2(C)Cc3cnn(-c4ccccc4)c3C=C12 | 23.5 µM (active) |  | inactive |  |  | inactive |  |  | 29.6 µM (active)
30 | COc1cc2nccc(Oc3ccc(NC(=O)Nc4cc(C)on4)c(Cl)c3)c2cc1OC | 10.5 µM (active) |  | 18.7 µM (active) | 19.3 µM (active) |  |  |  | 14.8 µM (active) | 33.2 µM (active)
31 | COc1cc2c(cc1OC)CC(=O)N(CCCN(C)C[C@H]1Cc3cc(OC)c(OC)cc31)CC2 | inactive |  | inactive |  | inactive | inactive | inactive |  | 
32 | CCCCCCOC(=O)N=C(N)c1ccc(NCc2nc3cc(C(=O)N(CCC(=O)OCC)c4ccccn4)ccc3n2C)cc1 | 23.5 µM (active) |  | inactive |  | inactive | inactive | inactive |  | 
33 | CC(C)n1c(C=C[C@H](O)C[C@H](O)CC(=O)O)c(-c2ccc(F)cc2)c2ccccc21 | inactive |  | 5.9 µM (active) | 4.32 µM (active) |  |  | inactive | inactive | 
34 | Fc1ccc(C(c2ccc(F)cc2)N2CCN(CC=Cc3ccccc3)CC2)cc1 | inactive |  | inactive | inactive | inactive | inactive | inactive |  | inactive
35 | CCC(c1ccc(O)cc1)C(CC)c1ccc(O)cc1 (stereo not drawn) | inactive |  | inactive | 27.3 µM (active) |  | inactive | inactive | inactive | 
36 | CCC(C)SSc1ncc[nH]1 (stereo not drawn) | 14.8 µM (active) |  |  | 15.3 µM (active) | 23.5 µM (active) | inactive | inactive |  | 26.4 µM (active)
37 | COc1ccc(CCN(C)CCCOc2ccc(S(=O)(=O)c3[nH]c4ccccc4c3C(C)C)cc2)cc1OC | 23.5 µM (active) |  |  |  | inactive | inactive | inactive |  | 
38 | Clc1ccc(COC(Cn2ccnc2)c2ccc(Cl)cc2Cl)c(Cl)c1 (stereo not drawn) | 23.5 µM (active) |  |  | 19.3 µM (active) |  | inactive |  |  | 
39 | O=S(=O)(O)c1ccc2cc(N=Nc3cc(S(=O)(=O)O)c4cccnc4c3O)ccc2c1 | inactive |  |  |  |  | inactive |  |  | 
40 | CC1=C(C(=O)Nc2cc3cn[nH]c3cc2F)C(c2ccc(C(F)(F)F)cc2)CC(=O)N1 (stereo not drawn) |  | inactive | inactive | inactive |  | inactive | inactive | inactive | inactive
